Several values for one entry are separate records, joined by “and”; a condition that tells them apart may be missing. Identical values can stand only once. Results filed as inconclusive are left out. Activity calls are given as the source filed them. The call rests on the fitted dose curve; in most records, active means well fitted activation curve with a large enough effect in the repeat runs; inconclusive means weak or mixed curves; inactive means flat fitted curve, though single readings scatter.
test: A CellTox Green Cytotoxicity Assay to monitor cytotoxicity in HepG2 cells - 32 hour (AID 1224883); conditions: CellTox Green fluorescence; series mostly up to 76.8 µM; cytotoxicity increase: at the top concentration; further: nearly all actives have a fitted effect of over 50% in size
Text: National Center for Advancing Translational Sciences [NCATS]
NIH Chemical Genomics Center [NCGC]
U.S. Environmental Protection Agency [EPA]
National Institutes of Environmental Health Sciences [NIEHS]
National Toxicology Program [NTP]
Cell-based models are critical for drug discovery. Determining the natural cytotoxic effects resulting from test compounds is an essential research activity. A CellTox Green Cytotoxicity Assay to monitor cytotoxicity in real time of continues cell culture during 40 hours of the compound treatment was used to screen Tox21 10K library compounds in HepG2 cells. CellTox Green Cytotoxicity Assay is a nonlytic, homogeneous, biofluorescent method to measure cytotoxicity in cell culture after experimental manipulation. The assay system uses a proprietary asymmetric cyanine dye that is excluded from viable cells but preferentially stains the dead cell's DNA. […] Viable cells produce no appreciable increases in fluorescence. Therefore, the fluorescence signal produced by the binding interaction with dead cell DNA is proportional to cytotoxicity.
The mixture of HepG2 cell suspension and reagents were dispensed at 600cells/6 ul/well in 1536-well tissue culture treated black solid bottom plates using a Multidrop dispenser. After the assay plates were incubated at a 37 C/5% CO2 incubator for 5 hours, 23 nL of compounds dissolved in DMSO, positive and negative controls was transferred to the assay plate by a pintool work station. The plates were incubated at 37 C for 40 hours. The fluorescence intensity were measured at 0h, 8h, 16h, 24h, 32h and 40h time points using ViewLux plate reader during compound treatment.
On the % scale 0 is the no-effect control and ±100 the full control effect; potency means the concentration at half of the fitted maximal effect.

Row | Structure (SMILES) | Potency | cytotoxicity increase
1 | CCCC(=O)OCCc1ccccc1 | 43.6 µM (active) | 
2 | COc1cc2nc(N3CCN(C(=O)c4ccco4)CC3)nc(N)c2cc1OC | 10.4 µM (active) | 
3 | OCC(F)(F)F |  | -0.452% (inactive)
4 | OC1CCCc2ccccc21 (stereo not given) |  | 3.53% (inactive)
5 | C=CC(=O)Nc1cc2c(Nc3ccc(F)c(Cl)c3)ncnc2cc1OCCCN1CCOCC1 | 6.01 µM (active) | 
6 | O=[N+]([O-])c1ccc(F)c(Cl)c1 |  | -13.2% (inactive)
7 | CC[N+](CC)(CC)CCOC(=O)C(C1CCCC1)C1CCCC1 |  | 5.91% [at 35.3 µM] (inactive)
8 | O=C(Oc1ccccc1)Oc1ccccc1 |  | -1.59% (inactive)
9 | C=C(C)c1cccc(C(=C)C)c1 |  | -4.81% (inactive)
10 | NC(=S)NC(N)=S |  | -12.9% (inactive)
11 | CCCCCCCCCCCCCCCC[N+](C)(C)CC | 17.4 µM (active) and 19 µM (active) | 
12 | Cc1ccc(N/N=c2\c(=O)cc/c(=N\Nc3ccc(S(=O)(=O)O)cc3)c2=O)c(C)c1 |  | -30.5% (inactive)
13 | C1CCC(SSC2CCCCC2)CC1 |  | 4.3% (inactive)
14 | COc1cc(S(=O)(=O)O)c(C)cc1N=Nc1c(O)ccc2cc(S(=O)(=O)O)ccc12 |  | -47.8% (inactive)
15 | CC(CCc1ccccc1)NCC(O)c1ccc(O)c(C(N)=O)c1 (stereo not given) |  | 0.565% (inactive)
16 | c1ccsc1 |  | -10.9% (inactive)
17 | Cc1cccc2cccnc12 |  | -0.905% (inactive)
18 | CC(C)Cn1cnc2c(N)nc3ccccc3c21 |  | -12% [at 15.8 µM] (inactive)
19 | O=C1OC2(c3ccc(O)cc3Oc3cc(O)ccc32)c2ccc(N=C=S)cc21 | 15.8 µM (active) | 
20 | COC(=O)C1=C(C)NC(C)=C(C(=O)OCCN2CCN(C(c3ccccc3)c3ccccc3)CC2)C1c1cccc([N+](=O)[O-])c1 (stereo not given) |  | -3.62% [at 35.3 µM] (inactive)

Row | Structure (SMILES) | Potency | cytotoxicity increase
21 | C#Cc1ccc(-c2ccccc2F)cc1 |  | -18% [at 35.3 µM] (inactive)
22 | OC[C@@H](O)[C@@H](O)CO |  | -2.3% (inactive)
23 | C/C=C/C=C/COC(=O)C(C)C | 38.9 µM (active) | 
24 | COc1c(C)c2c(c(O)c1C/C=C(\C)CCC(=O)OCCN1CCOCC1)C(=O)OC2 |  | -2.11% [at 35.3 µM] (inactive)
25 | O[C@@H]([C@H](O)[C@H](O)CBr)[C@H](O)CBr |  | -0.553% (inactive)
26 | CC(C)NC[C@@H](O)COc1ccc(CC(N)=O)cc1 |  | 21.4% [at 35.3 µM] (inactive)
27 | CCCNCCC |  | -0.156% (inactive)
28 | CC1(C)CC(O)CC(C)(C)N1 |  | -1.97% (inactive)
29 | CCC(CC)(CC(=O)Nc1cccc(/C=C/c2nc(C3CCC3)cs2)c1)C(=O)O |  | -2.12% [at 35.3 µM] (inactive)
30 | CC(=O)c1ccc(C(C)=O)cc1 |  | 8.13% (inactive)
31 | CCC(=O)OC(=O)CC |  | -6.52% (inactive)
32 | O=C(/C=C/c1ccccc1)OC/C=C/c1ccccc1 |  | 0.869% (inactive)
33 | CCN1C(=O)c2ccccc2C1Nc1ccc(OCCN2CCCCC2)cc1 (stereo not given) |  | 2.42% [at 35.3 µM] (inactive)
34 | Cc1c2ccccc2c(C)c2c1ccc1ccccc12 |  | -8.55% (inactive)
35 | Nc1nc2c(ncn2COCCO)c(=O)[nH]1 |  | -4.13% [at 35.3 µM] (inactive)
36 | CCc1oc2ccccc2c1C(=O)c1cc(I)c(O)c(I)c1 |  | -4.92% [at 35.3 µM] (inactive)
37 | CC1(C)CCC[C@]2(C)[C@H]3CC(=O)O[C@]3(C)CC[C@@H]12 |  | 26.7% (inactive)
38 | ClCCl |  | 0.649% (inactive)
39 | COC(=O)Nc1nc2ccc(C(=O)c3ccccc3)cc2[nH]1 |  | 21.1% [at 35.3 µM] (inactive)
40 | C#C[C@]1(OC(C)=O)CC[C@H]2[C@@H]3CCC4=C[C@@H](OC(C)=O)CC[C@@H]4[C@H]3CC[C@@]21C |  | 2.86% [at 35.3 µM] (inactive)

From PubChem BioAssay (Tox21)
